Compounds with a hit are over-represented: about 12% of the library has one in this group of screens.
SARS PLpro yeast: blocks SARS-CoV papain-like protease in a yeast assay | S. cerevisiae expressing SARS-CoV PLpro, growth rescue | Potency, µM (series often up to 32.9 µM), without a hit: at the top dose activity, positive = growth rescue, actives largely listed as activators | 0.19% of 330,000 active; also: potency is read from the fitted curve at half-maximal effect; 0% is about no effect; nearly all actives have a fitted effect of over 55% in size
Shiga inhibitor: inhibitors of Shiga toxin in Vero cells; Vero cells, Shiga toxin protein synthesis inhibition reporter; inhibition, % at 38.7 µM; 9.2% of 290,000 active; AID 2315; in the data active = inhibition mostly above about 28%, no sharp cut-off; inactive = mostly below about 43%; also: 0% is about no effect
CHX counter: counter-screen hit for Shiga toxin inhibitors, cycloheximide. 12% of 300,000 active. max response, %. AID 2314. cell reporter, cycloheximide protein synthesis inhibition counterscreen; in the data active = max response mostly above about 13%, no sharp cut-off; inactive = mostly below about 14%; also: read at 38.3 µM for the half of the compounds with a filed dose; 0% is about no effect
NS1 function inh: blocks influenza NS1 protein function; Potency, µM (highest dose often 46.1 µM), inactives show at the highest dose activity, positive = more growth; 0.4% of 270,000 active; also: potency is read from the fitted curve at half-maximal effect; actives are rising curves; nearly all actives have a fitted effect of over 50% in size
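Read-out: OD600 growth recovery of NS1-expressing budding yeast. Cells grown overnight at 30C in -URA glucose medium, washed, resuspended and diluted 1:100 in 2% galactose assay medium, pH 6.0. Same strain lacking NS1 served as positive control.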
* hit, by the source's call; ? = inconclusive; . = no result given; + = active, no number. Unless noted, calls follow the shape of the full dose curve.

SMILES | SARS PLpro yeast | Shiga inhibitor | CHX counter | NS1 function inh
O=C(Nc1nnc(S(=O)(=O)N2CCOCC2)s1)c1ccccc1F | -2% | 15 | 17* | 14%
COc1ccccc1-c1coc2cc(O)cc(O)c2c1=O | -17% | 61* | 30* | -108%
O=C(O)c1cc(F)c(S(=O)(=O)N2CCN(S(=O)(=O)c3ccc4c(c3)OCCO4)CC2)cc1F | . | -5 | 4 | .
O=C(CC1Nc2ccccc2NC1=O)c1ccccc1 (stereo unspecified) | 0% | 46 | 31* | -11%
Cc1ccc(C(=O)CSc2nsc(C)c2C#N)cc1 | -8% | + | 30* | 9%
COc1ccccc1/C=C/C(=O)/C=C/c1ccccc1O | -6% | 139* | 99* | -117%
COc1ccc(C2CC(c3c(O)cc(C)oc3=O)=NCCS2)c(OC)c1 (stereo unspecified) | 0% | 36 | 24 | 6%
NS(=O)(=O)c1ccc(NC(=O)COC(=O)C2CCCCC2)cc1 | 0% | 40* | 33* | -3%
O=C(Cc1cccc(C(F)(F)F)c1)OCN1C(=O)c2ccccc2C1=O | -4% | 12 | 7 | -6%
COc1ccc(C(=O)Nc2ccc3c(c2)OCCO3)cc1[N+](=O)[O-] | -2% | 31* | 18* | .
O=C(NCCCN1CCOCC1)c1cc(-c2cccs2)on1 | 11% | 160* | 42* | -7%
COc1cc(N)c(Cl)cc1C(=O)OCC(=O)c1cccs1 | -1% | 54* | 19 | 1%
O=C(COC(=O)c1c2c(nc3ccccc13)CCCCC2)c1ccc(Cl)s1 | -55% | 78* | 9 | 4%
O=C(CSc1nnc(-c2cccs2)o1)NCc1ccco1 | -5% | 2 | 6 | .
CN(C(=O)c1cc2ccccc2cc1O)C1CCCCC1 | -4% | 23 | 21* | -22%
CC1(C)C(C(=O)N2CCN(c3ccc(Cl)cc3)CC2)C1(C)C | -3% | 16 | 10 | -47%
COc1ccccc1C1CCN(c2ccc(CO)cc2[N+](=O)[O-])CC1 | -4% | 18 | 14* | -4%
CCCOc1ccc(NC(=O)CC2C(=O)OCC3CCCCN32)cc1 (stereo unspecified) | -21% | . | . | .
Cc1ccc(NC2=CC(=O)CC(C)(C)C2)cc1C | 6% | 8 | 18 | -1%
COc1ccc(C(=O)NNC2CC(=O)N(Cc3ccc(Cl)cc3)C2=O)cc1OC (stereo unspecified) | ? | -5 | 5 | 5%
O=C(O)c1cccc(NC(=O)c2ccc(Cl)c(S(=O)(=O)N3CCCCCC3)c2)c1 | 2% | 101* | 50* | .
CCCC12CN3CCN(CC(C3)/C1=N\NC(=O)c1ccc(F)cc1)C2 | -1% | -12 | 5 | .
COCCCn1c(SCC(=O)Nc2ccc(C(=O)OC)cc2)nc2ccccc2c1=O | 2% | -6 | 7 | -13%
COc1ccccc1C(=O)Nc1cccc(-c2cn3ccsc3n2)c1 | -27% | 42* | 27* | -26%
CCN(CC)CCCNC(=O)CSc1nc(C)cc(C)n1 | 0% | -4 | 4 | 2%
SMILES | SARS PLpro yeast | Shiga inhibitor | CHX counter | NS1 function inh
O=[N+]([O-])c1cccc(/C=N/N2CCN(Cc3ccc(Cl)cc3)CC2)c1 | 1% | 20 | -3 | 0%
N/C(=N\OC(=O)Cc1ccccc1[N+](=O)[O-])c1cccnc1 | -2% | 43 | 11 | -12%
Cc1ccccc1C(=O)N/N=C/c1ccsc1C | -17% | 125* | 81* | 2%
COc1ccc(NC(=S)N2CCN(S(C)(=O)=O)CC2)cc1 | -3% | -13 | -2 | -5%
CN(C)c1ccc(/C=C/c2ccc3c4ccccc4ccc3[n+]2-c2ccccc2)cc1 | -17% | -18 | -3 | .
O=C(COc1ccccc1Cl)Nc1ccc(CN2CCOCC2)cc1 | 0% | 8 | 21* | -16%
Cc1nn(CCOc2ccccc2)c(=O)n1-c1ccccc1 | -3% | 38* | 29* | -11%
NS(=O)(=O)c1ccc(Nc2nc(-c3ccc(O)cc3O)cs2)cc1 | 8% | -16 | -2 | ?
CCNC(=S)NNC(=O)c1cccnc1 | -11% | -7 | -3 | 0%
CCOC(=O)Cc1csc(NC(=O)C(C)(C)CC)n1 | -1% | 51* | 31* | 3%
CC(=O)C1C(c2ccc(F)cc2)c2c(noc2C)CC1(C)O (stereo unspecified) | 1% | 22 | -1 | -2%
CCCCn1c(=O)c(C(=O)Nc2ccccc2S(N)(=O)=O)c(O)c2ccccc21 | 0% | 25 | -4 | -24%
Cc1cccc(CC(C)NC(=O)CCc2nnc(-c3ccccc3)o2)n1 (stereo unspecified) | 2% | 22 | 13* | 0%
CC(C)CCN=CC1=C(O)CC(c2ccccc2)CC1=O (stereo unspecified) | -2% | 53 | 29* | .
C[C@H](Cc1nc2c(cnn2-c2ccccc2Cl)c(=O)[nH]1)C(F)(F)F | . | -5 | -5 | .
CCOC(=O)CC1COCCN1C(=O)CCc1nnc(-c2ccsc2)o1 (stereo unspecified) | 1% | 34 | 33* | 2%
Cc1cc(NS(=O)(=O)c2ccc(NC(=O)CCCOc3cccc(C)c3C)cc2)no1 | 2% | -7 | -3 | -1%
CCOc1ccc(N(CC(=O)NCc2ccc(OC)cc2)S(C)(=O)=O)cc1 | 1% | 56* | 34* | -56%
O=C(Nc1ccc2c(c1)Cc1ccccc1-2)c1ccncc1 | -23% | 66* | 33* | -27%
N#Cc1sc(NCc2cccc(Cl)c2)nc1Cl | -8% | 35 | 20 | -71%
O=C(NCc1cccnc1)c1cc(Sc2ccc(F)cc2F)nc2ccccc12 | 5% | -8 | -2 | -2%
O=C1c2ccccc2-c2c1cccc2C(=O)N1CCOCC1 | 9% | -4 | -3 | 3%
CC(=O)Oc1ccc(Cl)cc1/C=C/c1cc(OC(C)=O)c2ccccc2n1 | 1% | 34* | 20* | 9%
O=C(NCc1ccc(F)cc1)C1CCCN(S(=O)(=O)c2ccc(Br)s2)C1 (stereo unspecified) | -1% | 55* | 14 | -6%
O=C(N/N=C/c1ccc(N2CCOCC2)cc1)c1ccncc1 | -4% | . | . | .
SMILES | SARS PLpro yeast | Shiga inhibitor | CHX counter | NS1 function inh
COc1ccc(NC(=S)Nc2cccc3ccccc23)cc1OC | 16% | 18 | 30* | 13%
CC(C)Oc1ccccc1/C=N/Nc1ccccc1[N+](=O)[O-] | -11% | 87* | 65* | -12%
CC(=O)Nc1nnc(SCC(=O)N2CCCc3ccccc32)s1 | -1% | -1 | -6 | .
CN(C)c1ccc(C(CNC(=O)c2ccco2)N2CCCC2)cc1 (stereo unspecified) | -1% | 48* | 26 | 6%
CC1=CC(C)C2(COC(=O)Nc3ccccc3)COC(C)C1C2C (stereo unspecified) | -2% | 36 | 13* | -8%
N#Cc1ccccc1COC(=O)c1ccc2c(c1)OCCO2 | 6% | . | . | .
